Drawing on PubChem BioAssay AID1745848 (National Center for Advancing Translational Sciences (NCATS), 2022), this text covers Potency for 58 molecules.

The campaign covered roughly 2,100 compounds. About 940 (45%) were called active. Inconclusive results (about 48%) are left out. Calls follow the shape of the dose curve; as a rule, active = well fitted inhibition curve with a large enough effect; inconclusive = small, poorly fitted or top-dose-only effect; inactive = no such curve, though single readings can be large or run the other way. So high a share suggests a set chosen from earlier hits. This is one part of the list.
Potency is read from the fitted curve at half-maximal effect.

This assay can be described thus: Confirmatory qHTS for Inhibitors of ATXN expression. Also: nearly all actives have a fitted effect of over 65% in size. Conditions: ATXN2-luciferase reporter cells, luminescence, 24 h; series mostly up to 11.5 µM. The procedure, abridged:
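Cells carrying ATXN2-luciferase reporter exposed 24 h at 37 C to compound. Viability then read by CellTiter-Fluor (25 uM GF-AFC, 30 min), followed by SteadyGlo luminescence; medium-only wells set 100% inhibition.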
(qHTS replaces the single test concentration by a dilution series.)
With `O=C(NC(=S)N1CCN(c2ccc(F)cc2)CC1)c1cccs1`, the Potency entry was “inactive”.

Regarding `O=[N+]([O-])c1cc(CN2CCN(c3ccccc3)CC2)c(O)c2ncccc12`, the Potency was 3.16 µM (active).

On to `Cc1cc(/C=N/n2c(COc3ccccc3)nc3ccccc3c2=O)c(O)c([N+](=O)[O-])c1`, for which the Potency was 7.94 µM (active). The value for `O=C1N(c2ccccc2)C[C@@H]2C[C@@H](c3cc4ccccc4o3)N3CCC[C@@]123` was 0.316 µM (active); that for `O=c1cc(-c2cccnc2)oc2c1ccc1ccccc12` was 3.55 µM (active); that for `O=S(=O)(c1ccc(F)cc1)c1snnc1-c1ccccc1` was 15.8 µM (active).

With `O=C(CN1C(=O)c2ccccc2S1(=O)=O)c1ccc(Cl)cc1Cl`, the Potency is 0.891 µM (active).

In the case of `CCOC(=O)c1c(SCCN2CCCCC2)n(-c2ccccc2)c(=S)n(-c2ccccc2)c1=O`, the Potency was 22.4 µM (active). The value for `CCOC(=O)c1c(NC(=O)COC(=O)c2ccccc2NC)sc(C(=O)N(C)C)c1C` was “inactive”. The value for `CS(=O)(=O)Nc1ccccc1C(=O)Nc1cc(Cl)cc(Cl)c1` was 2.51 µM (active). The value for `O=C(Nc1ccc(CN2CCCCC2)cc1)Nc1ccc(Br)cc1Cl` was 25.1 µM (active); that for `COc1cc(NC(=O)c2cccc3c(-c4cccnc4)coc23)cc(OC)c1OC` was 3.55 µM (active); that for `Cc1cc(NC(=O)CSc2nccn2-c2cccc(C)c2C)no1` was “inactive”. As for `CC(=O)c1cccc(-c2csc3ncnc(Sc4nnnn4C)c23)c1`, the Potency was 11.2 µM (active).

For the molecule `Cc1ccc(/C=C2\SC(=S)N(CCCC(=O)Nc3ccc(O)cc3)C2=O)cc1`, the Potency entry is “inactive”. As for `CC(NC(=O)Nc1cccc([N+](=O)[O-])c1)c1ccc2c(c1)OCO2` (stereo not drawn), the entry is “inactive”.

With `COc1cccc(/C=N/NC(=O)c2cc3c(OC)cccc3[nH]2)c1O`, the Potency is 2.24 µM (active). The value for `CCCc1cc(=O)[nH]c(-n2[nH]c3c(c2=O)CCCC3)n1` was 15.8 µM (active); that for `COc1ccc(/C=C/C(O)=C2/C(=O)N(C)C3(C)CC2c2ccccc2O3)cc1` (stereo not drawn) was 20 µM (active); that for `COc1ccc(-c2noc(CCCC(=O)NC3CCCC3)n2)cc1` was 8.91 µM (active). Turning to `CCc1cc(C)cc(OCCNC(=O)c2cncc(Br)c2)c1`, the Potency is 25.1 µM (active). The value for `COc1ccc(C(=O)NCC(=O)N/N=C/c2ccc([N+](=O)[O-])s2)cc1OC` was 10 µM (active); that for `Cc1nc(-c2ccc(C(F)(F)F)cc2)sc1C(=O)NN` was 14.1 µM (active). With `O=C1N/C(=N/N=C/c2ccccc2O)SC1Cc1ccc(F)cc1` (stereo not drawn), the Potency was 15.8 µM (active). The value for `Cc1cc(=O)oc2c1c(C)nn2-c1cccc(Cl)c1` was “inactive”. As for `Cc1nc2ccc(NC(=O)c3ccc(S(=O)(=O)N(C)c4ccccc4)cc3)cc2s1`, the figure is 2.24 µM (active). The value for `NS(=O)(=O)c1ccc(Nc2nc(-c3ccc(F)cc3)cs2)cc1` was “inactive”; that for `Oc1ccc2ccccc2c1/C=C/c1ccc2c(Br)cc(Br)c(O)c2n1` was 12.6 µM (active); that for `O=c1c2ccccc2sc2nc(CCl)nn12` was 3.16 µM (active). As to `O=C(O)COc1ccc2oc3ccccc3c2c1`, the Potency result is “inactive”. As for `O=C(COC(=O)c1cc([N+](=O)[O-])ccc1N1CCOCC1)Nc1ccc(Cl)cn1`, the Potency was 6.31 µM (active).

Take `Fc1ccc2[nH]c3c(NCc4ccccc4)ncnc3c2c1`: the Potency was 1.12 µM (active). The value for `COc1ccc(O)c(/C=N/NC(=O)CSc2nnc(C)n2-c2ccccc2)c1` was 2.82 µM (active). Consider `OCCN1CCN(C2CCC(c3ccc(F)cc3)c3ccc(F)cc32)CC1` (stereo not drawn), for which the Potency is 25.1 µM (active). As for `Cc1cccc(NC(=O)CCC(=O)N/N=C/c2ccc(O)cc2O)c1`, the figure is 3.16 µM (active); as for `Cc1ccc(NC(=O)CNc2cccc(Br)c2)cc1S(=O)(=O)N1CCOCC1`, “inactive”; as for `Nc1cccc2nc3ccccc3cc12`, 7.94 µM (active).

Take `COc1cccc(/C=N/n2c(N)c(S(=O)(=O)c3cccs3)c3nc4ccccc4nc32)c1OC`: the Potency is 14.1 µM (active). Regarding `Oc1ccc(C[C@@H]2CNCCN2CCc2cc(C(F)(F)F)cc(C(F)(F)F)c2)cc1`, the Potency is 3.16 µM (active). The value for `Cc1cc(C(=O)CN2C(=O)c3ccccc3S2(=O)=O)c(C)n1C(C)C` was 1.58 µM (active); that for `CCN(CC)c1ccc(/C=N/NC(=O)CNC(=O)C2COc3ccccc3O2)c(O)c1` (stereo not drawn) was 0.251 µM (active). As for `O=C(CCCN1C(=O)/C(=C/c2ccccc2Cl)SC1=S)Nc1ccccn1`, the Potency is 11.2 µM (active). For the molecule `Oc1c(C(Nc2nccs2)c2ccc(C(F)(F)F)cc2)ccc2cccnc12` (stereo not drawn), the Potency is 1.78 µM (active). As for `N#C/C(=C\c1ccc([N+](=O)[O-])o1)c1nc2ccccc2[nH]1`, the figure is 3.55 µM (active); as for `O=C(NCc1cc(C(F)(F)F)ccc1Cl)c1cccc2c1C(=O)c1ccc(N3CCOCC3)cc1S2(=O)=O`, 3.98 µM (active). The value for `COc1ccc(/C=N/Nc2cc(N3CCCC3)nc(N3CCCC3)n2)cc1` was 3.16 µM (active). As for `CCCCCCc1cc2cc(S(=O)(=O)c3ccc(C)cc3)c(=O)oc2cc1O`, the entry is “inactive”; as for `CC1(C(=O)NCc2ccco2)CCN1C(=O)C1(c2ccccc2)CC1` (stereo not drawn), “inactive”. As to `O=C(CSc1n[nH]c(-c2ccccn2)n1)Nc1ccc(Cl)cc1`, the Potency is 1.26 µM (active). The value for `COc1ccccc1OCCN1CSC(=S)N(C)C1` was 17.8 µM (active). The value for `CCOC(=O)C(C(C)=O)c1c(Br)c(O)c(O)c2c(C(=O)c3ccc(C)cc3)coc12` (stereo not drawn) was 5.62 µM (active); that for `COc1cccc(N2CCN(c3nc(-c4ccccc4C)cc(=O)[nH]3)CC2)c1` was 0.398 µM (active); that for `O=C(N/N=C/c1c(O)ccc2ccccc12)c1cccnc1` was 3.16 µM (active). As for `CCc1nnc(NC(=O)c2ccc(S(=O)(=O)N(C)Cc3ccccc3)cc2)o1`, the figure is 20 µM (active).

In the case of `NC(=O)c1cc([N+](=O)[O-])ccc1NCc1ccc(N)cc1`, the Potency was 4.47 µM (active).

Regarding `NS(=O)(=O)c1ccc(CCNc2nn3c(-c4cccc(OC(F)(F)F)c4)cnc3s2)cc1`, the Potency was 3.55 µM (active). As for `CCC(C)N1C(=O)S/C(=C/c2ccc(Sc3nc4ccccc4[nH]3)o2)C1=O` (stereo not drawn), the figure is 11.2 µM (active). The value for `CCCCOc1ccc(CSC(=N)N)cc1Cl` was 25.1 µM (active).
